From PubChem BioAssay AID1794808 (University of Kansas High Throughput Screening Laboratory, 2022)
Where “and” joins values, the source holds several entries; their conditions need not be identical. Identical values can stand only once. Screen size: about 210,000 compounds; about 520 (0.25%) were called active. Cut-off read from the data, not from the text of the source: active = inhibition above about 50%; inactive = the rest. The full list was thinned out, with actives kept by preference. The source holds several records for some structures; these can differ, active in one and inactive in another.

test system: Plasmodium falciparum apicoplast DNA polymerase (apPOL); assay: Pf-apPOL inhibitors, biochemical, fluorescence (AID 1794808); conditions: Recombinant Pf-apPOL, molecular beacon fluorescence, 1.5 h; at 10 µM; stronger effect = higher value

SMILES	inhibition
Cc1cc(C)c(S(=O)(=O)N2CCC(c3noc(-c4ccc(F)cc4)n3)CC2)c(C)c1	-5.5% (inactive)
CC(=O)N1CCc2sc(S(=O)(=O)N3CCN(c4ccccc4F)CC3)cc2C1	-5.6% (inactive)
CC(C)(C)c1ccc(CC(=O)c2ccc(O)cc2O)cc1	-3.9% (inactive)
COc1ccc(C(C)=C2SC(=S)N(CCC(=O)O)C2=O)cc1	3.2% (inactive)
Cc1ccc(C(=O)N2CCC(CCOc3ccc(F)cc3)CC2)s1	4.5% (inactive)
Cc1ccc(Cl)cc1NC(=O)C(=O)NCc1ccccn1	0.8% (inactive) and 0% (inactive)
O=C(c1ccccc1)c1ccc(OCCNC(=O)c2ccccc2Br)cc1	-3.3% (inactive)
CCOC(=O)c1ccc(NS(=O)(=O)c2c[nH]c(=O)[nH]c2=O)cc1	-10.5% (inactive)
O=C(c1ccc([N+](=O)[O-])cc1)N1CCN(c2cccc(Cl)c2)CC1	-2.7% (inactive)
COc1ccc(CCNC(=O)CSc2ccc(-n3cccn3)nn2)cc1OC	-3.3% (inactive)
CC(=O)Nc1ccc(-c2ccc(NC(C)=O)c(Cl)c2)cc1Cl	6.6% (inactive)
O=C1CC2(CCN(C(=O)C=Cc3ccccc3)CC2)Oc2ccccc21	-17.9% (inactive)
O=C(Nc1ccccc1[N+](=O)[O-])c1[nH]ncc1[N+](=O)[O-]	-24.6% (inactive)
COc1ccc(C2=NOC(C(=O)NCCc3ccccc3)C2)cc1OC (configuration not stated)	-10.3% (inactive)
Cc1nc(C(C)C)nc2c1CCC(=O)N2CCCN1CCOCC1	4% (inactive)
O=C(Cc1ccc(F)cc1)N1CCC(Nc2cccn3ncnc23)CC1	-7.3% (inactive)
Cc1ccccc1-n1nc2c(c1NC(=O)c1c(F)cccc1Cl)CS(=O)(=O)C2	-3.3% (inactive)
COc1ccccc1OCC(=O)N1CCCCC1CCN1CCCCCC1 (configuration not stated)	-10.1% (inactive)
Cc1ccc(CC(=O)NC2CCN(c3cc(C)cc(C)c3)C2=O)cc1 (configuration not stated)	-5.7% (inactive)
COCC(=O)N1CCCCC1c1nncn1CC1CC1 (configuration not stated)	3.4% (inactive)
CC(C=CC=C(C)C(=O)OC1OC(COC2OC(CO)C(O)C(O)C2O)C(O)C(O)C1O)=CC=CC=C(C)C=CC=C(C)C(=O)OC1OC(COC2OC(CO)C(O)C(O)C2O)C(O)C(O)C1O (configuration not stated)	-1.1% (inactive)
O=C(NC1CCCC1)c1ccc(-n2nc(N3CCCC3)ccc2=O)cc1	4.7% (inactive)
O=C(NCCc1ccccc1)C1CCN(CC2CCCCC2)CC1	12.9% (inactive)
COc1ccc(-c2cc(=O)n(CCNC(=O)Cn3cnc4ccccc4c3=O)cn2)cc1	-6.7% (inactive)
Cc1ccc(S(=O)(=O)NC(=O)NCCSCc2ccco2)cc1	25.5% (inactive) and 3.2% (inactive)

SMILES	inhibition
O=C(Nc1ccc(-c2nc3ccccc3[nH]2)cc1)c1cccc(F)c1	-15.5% (inactive)
O=C(c1cccc(-n2cnnn2)c1)N1CCN(c2ccc(-c3cccs3)nn2)CC1	-10.3% (inactive)
CCOC(=O)N1CCc2nn(CC(=O)NC(C)CCc3ccccc3)c(=O)cc2C1 (configuration not stated)	-4.2% (inactive)
O=C1CC(NCc2ccc3c(c2)OCO3)C(=O)N1c1ccc(OC(F)(F)F)cc1 (configuration not stated)	0.2% (inactive)
Cc1ccc2c(c1)N(Cc1nc(-c3ccc(C)c(C)c3)no1)C(=O)CO2	-2.1% (inactive)
O=C(Nc1ccncc1)c1ccc([N+](=O)[O-])cc1Cl	0.3% (inactive)
Cc1c(Cl)ccc(NC(=O)C2CCCN2S(=O)(=O)c2ccccc2)c1Cl (configuration not stated)	-7.1% (inactive)
CCNC(=O)c1nsc2ccc(C)cc12	-1.8% (inactive)
COc1ccc(C=C2Oc3c(ccc(O)c3CN3CCCCCC3)C2=O)cc1OC	-19.5% (inactive)
O=C(NCC1COC2(CCCC2)O1)c1ccccc1[N+](=O)[O-] (configuration not stated)	-1.9% (inactive)
COc1ccc(-c2c3c(=O)n(C)c(=O)n(C)c3cn2-c2ccc(Br)cc2)cc1	73.4% (active)
O=C(Nc1cccs1)N1CCN(C(=O)C2CCCO2)CC1 (configuration not stated)	0.6% (inactive)
N/C(=N\OC(=O)CCCc1ccccc1)c1ccc(Cl)cc1	5.3% (inactive)
Cc1cc(C)cc(-c2nc(-c3ccc4c(c3)oc(=O)n4C)no2)c1	0.7% (inactive)
CCn1cc(C2=CCN(S(=O)(=O)c3cccc(C)c3)CC2)c2cccnc21	-11% (inactive)
COc1ccc(CCNC(=O)C2CC(=O)N(c3ccc(F)c(Cl)c3)C2)cc1OC (configuration not stated)	4.9% (inactive)
COc1ccc(C2C=C(Nc3ccccc3)C(=O)N2c2ccccc2)c(OC)c1 (configuration not stated)	65.6% (active)
CCN1C2=C(C(=O)CCC2)C(c2cc(Br)c(O)c(OC)c2)C2=C1CCCC2=O	1.1% (inactive)
Cc1cc(Cl)ccc1NC(=O)CCc1ccccc1	52.8% (active)
CCN(CC)CCNC(=O)C(=O)NCC1OCCN1S(=O)(=O)c1ccc(F)cc1 (configuration not stated)	-1.4% (inactive)
COc1ccc(C2=NOC(C(=O)N3CCCc4ccccc43)C2)cc1OC (configuration not stated)	-3.1% (inactive)
O=C(Cn1nnc2ccccc21)NCCSCc1ccco1	9.1% (inactive)
O=C(NC1CCCCC1)c1ccccc1NC(=O)C1COc2ccccc2O1 (configuration not stated)	-3.8% (inactive)
O=C(Nc1ccc(Cl)cc1)NC1(C(F)(F)F)Oc2ccccc2O1	1.5% (inactive)
CC(C)CC1=NN(C(=O)c2cccc(Cl)c2)C(O)(C(F)(F)F)C1 (configuration not stated)	2% (inactive)

SMILES	inhibition
COc1ccc(-c2cn3c4c(=O)n(C)c(=O)n(C)c4nc3n2CCO)cc1	-0.7% (inactive)
COC(=O)c1ccccc1OC1OC(CO)C(O)C(O)C1NC(C)=O (configuration not stated)	1.3% (inactive)
O=C(Nc1cccs1)N1CCN(c2ccc(-c3ccco3)nn2)CC1	64.3% (active)
O=C(Nc1ccc(Cl)cc1[N+](=O)[O-])c1ccc(Cl)cc1	-0.2% (inactive)
O=C(CCc1ccccc1)NCC1COC2(CCCCC2)O1 (configuration not stated)	90.3% (active)
COc1cccc(NC(=O)c2cncc(-c3ccc(F)cc3)c2)c1	1.8% (inactive)
CC(C)(C)C(O)CCNC(=O)C(=O)NCc1ccccc1 (configuration not stated)	-5.8% (inactive)
Cc1nc2c(ccc3nc(NC(=O)NCc4cccs4)sc32)s1	-4.8% (inactive)
CCN1CCCC1CNC(=O)c1cn(C)c(=O)c2cc(OC)c(OC)cc12 (configuration not stated)	4.5% (inactive)
O=C(COc1ccc(F)cc1)Nc1nnc(C2CC(=O)N(c3ccccc3)C2)o1 (configuration not stated)	4.1% (inactive)
CCn1c(-c2cc(NC(=O)c3ccncc3)n[nH]2)cc2ccccc21	-0.8% (inactive)
O=C(CSc1nnc(NC(=O)c2ccc(Cl)c(Cl)c2)s1)NCc1ccco1	0.7% (inactive)
O=C(C1CC1)N1CCC(COCc2ccccc2)CC1	-12.6% (inactive)
O=C(NCCc1ccccc1)N1CCC(n2c(-c3ccoc3)nc3cccnc32)C1 (configuration not stated)	-2% (inactive)
CCN(CC)S(=O)(=O)c1ccc(Cl)c(C(=O)O)c1	-5% (inactive)
O=C(C1CCCN(c2nnc3ccc(Cl)cn23)C1)N1CCN(C2CCCCC2)CC1 (configuration not stated)	-2.9% (inactive)
O=c1c(O)c(Br)ccc2c(Br)c(O)c(O)c(O)c12	99.5% (active)
CCS(=O)(=O)Oc1ccccc1-c1nc2cc(Cl)ccc2o1	-3.6% (inactive)
COc1cc(C(=O)N2CCC(c3noc(-c4cccc(F)c4)n3)CC2)cc(OC)c1OC	0.1% (inactive)
COc1cccc(-c2cc3n(n2)CCCN(C(=O)Cc2ccsc2)C3)c1	-7.6% (inactive)
Cc1cccc(CN2CCCn3nc(C(=O)Nc4ccccc4C)cc3C2=O)c1	-2.2% (inactive)
O=C(CS(=O)(=O)CC(=O)c1ccccc1)c1ccccc1	-2.4% (inactive)
COc1ccccc1OCCNC(=O)CSc1ccc(C(F)(F)F)cc1[N+](=O)[O-]	-0.4% (inactive)
Fc1ccc(-c2nc(-c3ccc(Cl)cc3)no2)cc1	-2.6% (inactive)
O=C(CSc1nnc(NC(=O)c2cc(-c3ccco3)on2)s1)NC1CCCC1	60.9% (active)

SMILES	inhibition
Cc1nc(-c2ccncc2)nc2c1CC(=O)N2C1CCCC1	-7.5% (inactive)
CC(C)(C)C(=O)Oc1ccc(C=Cc2ccccn2)cc1	-22% (inactive)
Cc1ccsc1/C=C(\C(=O)NCc1cccnc1)S(=O)(=O)c1ccccc1	2.5% (inactive)
Cc1cccc(NC(=O)CC2SC(=Nc3ccccc3)NC2=O)c1 (configuration not stated)	2.1% (inactive)
CC12CC3(C)CC(C)(C1)CC(C(=O)Nc1ccc(F)c(Cl)c1)(C2)C3	-2.2% (inactive)
COc1cc(C(=O)Nc2c3c(nn2-c2ccc(C)cc2C)CS(=O)(=O)C3)cc(OC)c1OC	-2.5% (inactive)
CC(C)N1CCN(C(=O)c2csc(N3CCN(c4ccccc4)CC3)n2)CC1	-6.1% (inactive)
O=C1CCCC2=C1C(c1ccccn1)C1=C(CCCC1=O)O2	-0.8% (inactive)
O=C(COc1ccc(Cl)cc1)N1CCC(N2CCCCCC2)CC1	-3.8% (inactive)
Cc1cccc(NC(=O)c2cc3c(CO)cnc(C)c3oc2=Nc2ccc3c(c2)OCO3)c1	-0.2% (inactive)
C(=Nc1ccccc1-n1cccc1)c1cnc(-c2ccccc2)[nH]1	-2.2% (inactive)
O=C(Nc1ccc(F)c(Cl)c1)c1noc2c1CCCCC2	-2.8% (inactive)
COc1ccc(CCNC(=O)C2c3ccccc3C(=O)N2Cc2ccc(C)cc2)cc1OC (configuration not stated)	-9.1% (inactive)
COC(=O)c1cc(Nc2cc(F)ccc2F)c2ccccc2n1	-1.7% (inactive)
CN1CCC(N2CCN(C(=O)C3CCc4sc(C(=O)N5CCCC5)cc4C3)CC2)CC1 (configuration not stated)	-2.3% (inactive)
O=C(NCCCNc1ccc([N+](=O)[O-])cc1Cl)c1ccccc1Br	4.9% (inactive)
Cc1cccc(N2CCN(C(=O)c3ccc(F)cc3)C(C)C2=O)c1 (configuration not stated)	0.4% (inactive)
Cc1cc(C)nc(NC(=O)c2ccc([N+](=O)[O-])cc2Cl)c1	5.5% (inactive)
c1ccc2[nH]c(CSc3nc4ccccc4[nH]3)nc2c1	86% (active) and -1.3% (inactive)
CC1C(=O)N(c2cccc(F)c2)CCN1C(=O)c1ccc(Cl)cc1 (configuration not stated)	-2.7% (inactive)
CCCCOc1ccc(S(=O)(=O)N2CCSC2c2ccccc2)cc1 (configuration not stated)	-1.1% (inactive)
O=C(CSc1nnc(SCC(=O)NCCSCc2ccco2)s1)NCCSCc1ccco1	91.9% (active)
